The list is not random: actives were taken first. Their share in the collection is about 1.1%.
AmpC detergent – qHTS Inhibitors of AmpC Beta-Lactamase (assay with detergent) | Potency, µM (doses to about 114 µM), hits mostly inhibitors | hit rate 0.041% among 370,000 | AmpC hydrolysis of nitrocefin, absorbance 480 nm, 0.01% Triton; also: nearly all actives have a fitted effect of over 25% in size
Target sequence (P00811 whole entry, looked up): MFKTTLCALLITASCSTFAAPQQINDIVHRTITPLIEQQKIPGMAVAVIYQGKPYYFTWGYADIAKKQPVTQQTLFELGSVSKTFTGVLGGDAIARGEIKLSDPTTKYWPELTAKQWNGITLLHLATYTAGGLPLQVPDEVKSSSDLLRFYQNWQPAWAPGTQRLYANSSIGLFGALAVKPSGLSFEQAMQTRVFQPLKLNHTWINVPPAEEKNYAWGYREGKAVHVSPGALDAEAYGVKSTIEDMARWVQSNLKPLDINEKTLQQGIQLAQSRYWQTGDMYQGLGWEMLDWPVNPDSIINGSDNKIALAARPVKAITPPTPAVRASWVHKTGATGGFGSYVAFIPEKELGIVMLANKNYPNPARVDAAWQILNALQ
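20 mM phosphate pH 7.0 + 0.01% (detergent screen) or 0.0001% Triton X-100; 5.3 nM AmpC reagent; cpd preinc 15 min RT; nitrocefin (800 uM stock) to start; A480 q20 s × 4 min; Activity was normalised to no-enzyme and no-compound control wells.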
VACV mCherry inh – qHTS for Stage-Specific Inhibitors of Vaccinia Orthopoxvirus: mCherry Reporter Primary qHTS. Vaccinia virus mCherry reporter infection, fluorescence. Potency, µM (top dose mostly 36.5 µM), usual class: inhibitors. hit rate 0.63% among 310,000. AID 720579, 2013; calls by dose curve; tested in A549 cells; also: nearly all actives have a fitted effect of over 35% in size
Vaccinia Venus – qHTS for Stage-Specific Inhibitors of Vaccinia Orthopoxvirus: Venus Reporter Primary qHTS; Potency, µM (doses to about 36.5 µM), hits mostly inhibitors; hit rate 0.46% among 330,000; Vaccinia virus Venus reporter expression, fluorescence; calls by dose curve; tested in A549 cells; also: nearly all actives have a fitted effect of over 30% in size
AmpC inh no detg – qHTS Inhibitors of AmpC Beta-Lactamase (assay without detergent); P00811; AmpC nitrocefin hydrolysis, absorbance 480 nm, 0.0001% Triton; Potency, µM (top dose mostly 57.1 µM), usual class: inhibitors; hit rate 0.52% among 330,000; also: nearly all actives have a fitted effect of over 20% in size
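AmpC (5.3 nM in the dispensed reagent) in 20 mM phosphate pH 7.0 with 0.01% (detergent screen) or 0.0001% Triton X-100 was preincubated with compounds for 15 min at room temperature. Nitrocefin was then added from an 800 uM solution, and hydrolysis was followed at 480 nm.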
Of the large screens only hits and unclear results are named; the others gave an inactive call. Unless noted, calls follow the shape of the dose curve; as a rule, active = well fitted curve in the direction sought with a large enough effect; inconclusive = small, poorly fitted or top-dose-only effect, or another doubt; inactive = no such curve, though single readings can be large; an effect the other way counts as inactive or inconclusive.

CCCCCn1c(=N)n(CC(O)COc2cccc(C)c2)c2ccccc21 (stereo unspecified)	VACV mCherry inh 10µM, Vaccinia Venus 10µM (no result: AmpC inh no detg)
Cc1cc2ccccc2c[n+]1C	none (no result: AmpC detergent, AmpC inh no detg)
CCCc1cc(C(=O)Nc2ccccc2SC)no1	AmpC inh no detg 40µM
Cc1cccc(CNC(=O)c2cnn(-c3nccc(-c4cccs4)n3)c2C2CC2)n1	none (no result: AmpC detergent, AmpC inh no detg)
C/C(=N/Nc1nc(-c2ccccc2)cc(-c2ccc(F)cc2)n1)c1cccc(N)c1	VACV mCherry inh 22.4µM, Vaccinia Venus inconclusive
CCOC(=O)C(C(C)=O)c1c(Br)c(O)c(O)c2c(C(=O)c3ccc(C)cc3)coc12 (stereo unspecified)	VACV mCherry inh 12.6µM, Vaccinia Venus 12.6µM
CCOc1cc2nc(-c3ccc(OC)c(OC)c3)nc(N3CCOCC3)c2cc1OC	VACV mCherry inh 11µM, Vaccinia Venus inconclusive
CC1=Nc2ccccc2/C1=C(/C)c1c(C)[nH]c2ccccc12	none (no result: AmpC detergent, AmpC inh no detg)
Oc1cccc(-c2nc3c4c(ncn3n2)-c2ccccc2CC42CCCC2)c1	VACV mCherry inh 13µM, Vaccinia Venus 18µM
COc1cccc(C2CC(c3c(Cl)cccc3Cl)n3nc(N)nc3N2)c1 (stereo unspecified)	AmpC detergent inconclusive, AmpC inh no detg 5.62µM (no result: VACV mCherry inh, Vaccinia Venus)
Cc1cccc(N=C2NC(=O)/C(=C/C=C/c3ccco3)S2)c1	VACV mCherry inh inconclusive, AmpC inh no detg 28.2µM
O=C(C[C@H]1C[C@H](C(=O)N2CCOCC2)[C@@]2(CCC3CCCC3)c3[nH]c4cc(-c5ccco5)ccc4c3CCN2C1=O)NCC12CC3CC(CC(C3)C1)C2	VACV mCherry inh inconclusive, Vaccinia Venus inconclusive (no result: AmpC detergent)
Cc1cnc(SCc2ccccn2)nc1C1CCCN(C(=O)c2coc3c2C(=O)CCC3)C1 (stereo unspecified)	none (no result: AmpC detergent, AmpC inh no detg)
CC(=O)NC(=S)Nc1ccc(NC(=S)NC(=O)/C=C/c2ccco2)cc1	none
COc1cccc(CN2CCC(n3cc(C(=O)N4CCCCC4)nn3)CC2)c1OC	none (no result: AmpC detergent, AmpC inh no detg)
O=C(N/N=C/c1ccc(-c2ccc(S(=O)(=O)Nc3ncccn3)cc2)o1)c1cc2ccccc2cc1O	AmpC inh no detg 20µM
C=C(CN(C)C)C(=O)c1cc(C)ccc1C	VACV mCherry inh inconclusive, Vaccinia Venus 7.1µM (no result: AmpC detergent, AmpC inh no detg)
COc1ccc(NC(=S)NC(=O)/C=C/c2ccco2)cc1	AmpC inh no detg 15.8µM
CC1=CCC2C(=O)N(c3ccccc3OC(=O)c3ccccc3F)C(=O)C2C1 (stereo unspecified)	AmpC inh no detg 10µM
COc1cc(NC(=O)Cn2nnc(-c3ccccc3N)n2)cc(OC)c1	AmpC inh no detg 20µM
O=C(NCCc1nnc2n1CCN(Cc1ccc(F)cc1)CC2)c1ccco1	none (no result: AmpC detergent, AmpC inh no detg)
CCOC(=O)c1c(C)n(-c2ccc(C)cc2)c2c(C(C(C)=O)C(=O)O)c(Br)c(O)c(O)c12 (stereo unspecified)	Vaccinia Venus inconclusive (no result: VACV mCherry inh)
Cc1cccc(OCc2nc(C#N)c(NCCN(C)C)o2)c1	AmpC inh no detg 2.2µM
CC(=O)Nc1ccccc1-c1nc(CNC(=O)c2cc(C)ccc2C)c(C)o1	none (no result: AmpC detergent, AmpC inh no detg)
O=C(O)c1cccc2c1NC(C(=O)O)C1CC(Sc3ccccc3[N+](=O)[O-])C(Cl)C21 (stereo unspecified)	AmpC detergent 39.8µM
O=C(Nc1ccccc1)Nc1n[nH]c2nnc(-c3ccccc3)c(-c3ccccc3)c12	AmpC inh no detg 31.6µM
COc1ccccc1C(=O)N[C@@H]1c2ccccc2C2(CCN(Cc3c(O)cccc3OC)CC2)[C@H]1O	Vaccinia Venus inconclusive (no result: AmpC detergent, AmpC inh no detg)
COCc1c(C(=O)N2CCN(C3CCCCC3)CC2)cnn1-c1ncc(C)c(-c2cccs2)n1	none (no result: AmpC detergent, AmpC inh no detg)
CCOc1ccc(C2CC(c3ccccc3C)n3nc(N)nc3N2)cc1 (stereo unspecified)	AmpC inh no detg 31.6µM
COCCN1CCN(C(=O)c2cnn(-c3nccc(-c4ccccc4F)n3)c2-c2ccco2)CC1	none (no result: AmpC detergent, AmpC inh no detg)
O=Cc1ccc(C(=O)OCC(=O)NC(=O)Nc2ccccc2F)cc1	AmpC inh no detg 28.2µM (no result: AmpC detergent)
CN(C(=O)c1ccc(NC(=O)Cc2ccc(NC(=O)C3CCCN(C(=O)CCc4ccccc4)C3)cc2)cc1)C1CCCC1 (stereo unspecified)	VACV mCherry inh 10µM, Vaccinia Venus inconclusive (no result: AmpC detergent, AmpC inh no detg)
COC(=O)c1c(C)oc2ccc(N(C(=O)c3ccncc3)S(=O)(=O)c3ccc(C)cc3)cc12	AmpC detergent inconclusive, VACV mCherry inh 10µM, Vaccinia Venus inconclusive
COc1cccc(-c2nc3cc(SC)ccc3cc2CN(C(=O)c2sccc2C)C2CC2)c1	none (no result: AmpC detergent, AmpC inh no detg)
c1cncc(OC2CCN(Cc3ccc4c(c3)CN(Cc3ccc5c(c3)CCO5)CCO4)CC2)c1	none (no result: AmpC detergent, AmpC inh no detg)
CC(C)(C)c1ccc(C(=O)NCCc2csc(-c3ccc(Cl)cc3)n2)cc1	none (no result: AmpC inh no detg)
Cc1ccc(/C=C/C(=O)c2c(C)cc(C)[nH]c2=O)cc1	none (no result: VACV mCherry inh, Vaccinia Venus)
Cc1ccsc1C(=O)N(Cc1cc2ccc(F)cc2nc1N1CCC(O)CC1)CC1CCCO1 (stereo unspecified)	none (no result: AmpC detergent, AmpC inh no detg)
Cc1ccc(-c2csc(NC(=S)NC(=O)/C=C/c3ccco3)n2)cc1	AmpC inh no detg 3.98µM (no result: VACV mCherry inh, Vaccinia Venus)
Nc1nc(-c2ccccc2)[nH]c(=O)c1N=O	VACV mCherry inh inconclusive, Vaccinia Venus 12.6µM
CN(Cc1ccccc1)C(=O)c1ccc(NC(=O)Cc2ccc(NC(=O)C3CCCN(C(=O)CCc4ccccc4)C3)cc2)cc1 (stereo unspecified)	VACV mCherry inh 10µM, Vaccinia Venus inconclusive (no result: AmpC detergent, AmpC inh no detg)
CCCC1(CCC)C(=O)NC(=NCc2ccccc2)NC1=O	AmpC detergent inconclusive, VACV mCherry inh inconclusive, Vaccinia Venus 15.8µM
CS(=O)(=O)c1ccc2nc(NC(=O)Nc3cccc(Cl)c3)sc2c1	AmpC detergent inconclusive, Vaccinia Venus inconclusive, AmpC inh no detg 13µM
CCOC(=O)c1c(NC(=O)CSc2nnc(-c3c[nH]c4ccccc34)n2CC)sc2c1CCCC2	Vaccinia Venus inconclusive, AmpC inh no detg 1.4µM
COc1ccc2sc(-c3ccc(S(C)(=O)=O)cc3)c(C#CCO)c2c1	VACV mCherry inh 10µM, Vaccinia Venus inconclusive (no result: AmpC detergent)
C=CCNc1nnc(-c2ccncc2)s1	AmpC detergent inconclusive (no result: VACV mCherry inh)
COc1cc2nc(N3CCCC(O)C3)c(CNCc3ccccc3F)cc2c(OC)c1OC (stereo unspecified)	none (no result: AmpC detergent, AmpC inh no detg)
Cc1ccccc1-c1coc2cc(O)ccc2c1=O	none
CC(C)(C)CC(C)(C)N=C1Nc2ccc(Cl)cc2N[C@]12C[C@H]1CCCC(=O)N3CC[C@@H](C2)[C@@H]13	Vaccinia Venus inconclusive (no result: AmpC detergent, AmpC inh no detg)
O=C1CCCC2=C1C(c1ccccc1)C1C(=O)c3ccccc3C1=N2 (stereo unspecified)	VACV mCherry inh inconclusive, Vaccinia Venus inconclusive
Cc1cc(C(=O)NCC2CCC3(CCN(Cc4ccc(F)cc4)CC3)O2)n(C)n1 (stereo unspecified)	none (no result: AmpC detergent, AmpC inh no detg)
COCCCNC(=O)C(=O)NCCCOC(C)C	AmpC inh no detg 0.282µM (no result: VACV mCherry inh, Vaccinia Venus)
CN(C(=O)c1cccc(NC(=O)Cc2ccc(NC(=O)C3CCCN(C(=O)CCc4ccccc4)C3)cc2)c1)C1CCCCC1 (stereo unspecified)	VACV mCherry inh 13µM, Vaccinia Venus inconclusive (no result: AmpC detergent, AmpC inh no detg)
CS(=O)(=O)c1ccc2nc(NC(=O)Nc3ccc(Cl)c(Cl)c3)sc2c1	none
O=[N+]([O-])c1ccc(Cl)cc1C=NNc1ccccn1	none (no result: AmpC detergent, AmpC inh no detg)

Screening data from PubChem.
